Assay in all cases: NCI-60 one-dose screen, 48 h (100 = growth as untreated, 0 = no growth, -100 = all killed)
Holding throughout (details): 10 µM unless noted

The subject of assay [1] is DU-145 prostate.
Assay [2] concerns K-562 leukemia.
Assay [3] deals with MALME-3M melanoma.
Assay [4] has as its system MDA-MB-231 breast.
The subject of assay [5] is RXF 393 renal.
Assay [6] concerns SF-268 CNS.
Assay [7] concerns SF-295 CNS.
Assay [8] has as its system SF-539 CNS.
For assay [9], the system named is UACC-257 melanoma.
The test system of assay [10] is M14 melanoma.
The subject of assay [11] is HCT-15 colon.
Assay [12] deals with HT29 colon.
The subject of assay [13] is SNB-75 CNS.
The test system of assay [14] is SNB-19 CNS.
Assay [15] relates to U251 CNS.
The subject of assay [16] is PC-3 prostate.
In assay [17] the test system is SK-MEL-5 melanoma.
In assay [18] the test system is UACC-62 melanoma.
In assay [19] the test system is LOX IMVI melanoma.
Assay [20] concerns SK-MEL-28 melanoma.

Molecules are shown by their SMILES. The panel holds about 83,000 compounds, 20% with a hit somewhere; the sample as a whole holds those more often.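 Cell lines were cultured in 96-well plates, exposed to a single compound concentration, and assessed for percent growth 48 hours later.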 Values without a mark were called inactive. Activity calls are given as the source filed them. The calls were made as follows: active = growth percent below 10; inactive = the rest.

On to `Cc1ccc(C2=C/C(=C/c3ccc(Br)cc3)C(=O)N2CCc2ccc(S(N)(=O)=O)cc2)cc1`, for which the growth is 104% in assay [1]; 88.6% in assay [2]; 93.4% in assay [3]; 90.4% in assay [4]; 90% in assay [5]; 87.6% in assay [6]. Also, the growth in assay [7] was 101%; in assay [8], 97.4%; in assay [9] it was 101%; in [10], 97.5%; in [11] it was 99.8%; in assay [12] it was 106%. In addition, the growth is 60.9% in [13]; 89.7% in assay [14]; 95.5% in [15]; 88% in assay [16]; 94.7% in assay [17]; 78.7% in [18]. Besides, the growth in assay [19] is 99.6%; in [20] it was 104%.

`COc1ccc2nc3c(cc2c1)C(=O)CC(C(F)(F)F)C3` (stereo not given): the growth in assay [1] was 4.31% (active); in [2] it was 16.7%; in assay [3] it was 49.6%; in assay [4], 60%; in assay [5], -1.91% (active); in [6], 57.4%. Besides, the growth in assay [7] was 45.3%; in assay [8], 22.6%; in assay [9], 82%; in [10] it was 8.65% (active); in assay [11] it was 37.8%; in [12], 10.9%. Moreover, the growth in [13] was 7.87% (active); in assay [14], 50.3%; in assay [15] it was 84.7%; in assay [16], 33%; in assay [17] it was 31.4%; in assay [18], 39.8%. In addition, the growth in assay [19] was 43.8%; in [20] it was 61.1%.

For `Cc1cccc(C[C@H](NC(=O)Nc2ccc(Cl)cc2F)C(=O)N[C@@H]2C(=O)N3C[C@H](O)C[C@H]3C(=O)N3CCCC[C@H]3C(=O)N[C@@H](C)C(=O)N3C[C@H](C)C[C@H]3C(=O)O[C@H]2C)c1`, the growth in assay [1] was 15.1%; in assay [2] it was 12.5%; in assay [3], 7.7% (active); in [4] it was -32.6% (active); in assay [5], -18.1% (active); in assay [6], 11.6%. In addition, the growth in [7] is -21.3% (active); in assay [8], 7.42% (active); in assay [9], 14.9%; in assay [10], 3.02% (active); in assay [11], 27.9%; in assay [12], -10.5% (active). Also, the growth was 4.64% (active) in assay [13]; 16.2% in [14]; 16.4% in [15]; 7.99% (active) in assay [16]; -70.4% (active) in [17]; -26.1% (active) in [18]. The growth was 9.07% (active) in assay [19] and 0.552% (active) in assay [20].

For `O=C(O)c1cccc(CN2CCN(c3cc4c(cc3F)c(=O)c(C(=O)O)cn4C3CC3)CC2)c1O`, the growth is 112% in [1]; 102% in assay [2]; 96.3% in [3]; 106% in assay [4]; 118% in assay [5]; 105% in assay [6]. The growth in [7] is 104%; in [8], 101%; in assay [9], 97.7%; in [10] it was 101%; in assay [11], 104%; in [12], 102%. The growth in assay [13] is 92.2%; in assay [14] it was 99.2%; in assay [15] it was 96.2%; in [16], 93.7%; in [17], 102%; in [18], 102%. Also, the growth in assay [19] is 97.9%; in assay [20], 106%.

Take `CC(C)(C)c1cc(C(=O)Nc2ccccc2C(=O)NCCN)cc(C(C)(C)C)c1`: the growth is 15.8% in assay [1]; -11.2% (active) in assay [2]; 47.7% in assay [3]; -69.4% (active) in assay [4]; -89.3% (active) in assay [5]; 57.5% in [6]. The growth in assay [7] is -69.4% (active); in assay [8], 63.4%; in [9] it was 63.2%; in assay [10] it was -73.9% (active); in assay [11] it was -56.7% (active); in assay [12] it was -41.3% (active). The growth was 66.5% in assay [13]; -46.1% (active) in assay [14]; -57.3% (active) in assay [15]; 4.8% (active) in assay [16]; 46% in assay [17]; -58.3% (active) in assay [18]. Moreover, the results for the growth in assay [19] and in assay [20] were -98.5% (active) and -84% (active), respectively.

In the case of `CC(C)CCSc1nc(N)nc2nc[nH]c12`, the growth is 107% in assay [1]; 81.7% in assay [2]; 250% in assay [3]; 106% in [4]; 106% in assay [5]; 108% in assay [6]. For the same molecule, the growth in [7] was 132%; in [8], 87.4%; in assay [9], 113%; in assay [10], 91.6%; in [11] it was 107%; in assay [12], 114%. Moreover, the growth in [13] is 101%; in assay [14], 93.3%; in assay [15] it was 100%; in assay [16] it was 93.7%; in [17], 93.2%; in [18] it was 82.3%. Besides, the growth in assay [19] was 86.8%; in assay [20], 121%.

`Nc1nc(SCc2cccc([N+](=O)[O-])c2)c2[nH]cnc2n1`: the growth in [1] was 104%; in assay [2], 92%; in assay [3], 107%; in assay [4], 103%; in [5], 73.6%; in [6] it was 90.2%. Besides, the growth in [7] is 93.6%; in [8], 103%; in [9], 104%; in [10], 100%; in assay [11], 95.1%; in assay [12] it was 98.4%. In addition, the growth in [13] was 89.5%; in assay [14], 91.7%; in assay [15], 95%; in assay [16] it was 92.3%; in assay [17] it was 98%; in [18] it was 91.3%. In addition, the growth in assay [19] is 77.9%; in assay [20] it was 106%.

The record behind these values is PubChem BioAssay (NCI).
